FBW7 activator: activators of human E3 ligase FBW7. AID 1259310. AlphaScreen FBW7–phospho-cyclin E peptide binding, activator screen. Q969H0. 0.13% of 650,000 active. normalized activity (activation), % at 26.1 µM; in the data active = normalized activity above about 1.9%;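 also: purified mutant Fbw7 with reduced substrate affinity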
MITF inh: blocks human microphthalmia-associated transcription factor | AlphaScreen MITF homodimerization, bead proximity signal | inhibition, % at 2.6 µM | 0.91% of 650,000 active | AID 1259374; in the data active = inhibition above about 50%
GPR151 activ: activates the human receptor GPR151. Q8TDV0. PathHunter beta-arrestin GPR151 cells, luminescence. activation, % at 11.2 µM. 1% of 650,000 active. AID 1508602; in the data active = activation above about 4.9%
Target sequence (Q8TDV0 whole entry, looked up): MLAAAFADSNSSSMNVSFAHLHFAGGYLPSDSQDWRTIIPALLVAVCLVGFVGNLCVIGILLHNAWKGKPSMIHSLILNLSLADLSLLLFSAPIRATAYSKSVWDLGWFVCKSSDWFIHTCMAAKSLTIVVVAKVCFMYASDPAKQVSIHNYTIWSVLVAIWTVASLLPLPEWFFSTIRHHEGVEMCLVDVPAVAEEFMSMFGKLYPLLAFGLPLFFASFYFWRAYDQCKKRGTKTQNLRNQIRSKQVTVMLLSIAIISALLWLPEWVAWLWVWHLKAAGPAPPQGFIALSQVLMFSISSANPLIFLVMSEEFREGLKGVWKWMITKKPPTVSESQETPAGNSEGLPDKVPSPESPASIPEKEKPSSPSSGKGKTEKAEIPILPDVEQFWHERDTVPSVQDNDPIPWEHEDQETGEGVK
TEAD-YAP inh: TEAD-YAP interaction inhibition | HEK-TIYL cells, TEAD-Gal4/YAP UAS-luciferase luminescence | inhibition, % at 9.12 µM | 1.4% of 640,000 active | AID 1259422; in the data active = inhibition above about 32%
GPR151 confirm: human GPR151 activation, confirmation screen | GPR151 PathHunter beta-arrestin cells, luminescence, 90 min; % of EA-reagent control over plate median | 6,700 tested, under 10 active | AID 1508609 | activation, % at 11.2 µM | shares compounds with GPR151 activ;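 active = mean percent activation across replicates above the confirmation screen cutoff of 4.91%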
GPR119 counter: activates human GPR119 in a GPR151 counter-screen; GPR119 PathHunter beta-arrestin cells, luminescence, 90 min; 0 = compound-well median, 100 = enzyme-acceptor control; shares compounds with GPR151 activ; activation, % at 11.2 µM; 0.3% of 6,700 active; AID 1508611;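 active = mean percent activation in the counterscreen above 29.09%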;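 also: counterscreen on off-target GPR119 to flag nonselective hits from the GPR151 activator screen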
Hits are given with their value; - = inactive; . = no result shown. Most compounds without a hit are left out; they make up all but 3.5% or so of the library.

SMILES	FBW7 activator	MITF inh	GPR151 activ	TEAD-YAP inh	GPR151 confirm	GPR119 counter
CC(C)(CO)NC(=O)c1ccc(C(C)(C)C)cc1	-	-	-	-	.	.
O=C(O)CN1CCOCCOCCN(CC(=O)O)CCOCCOCC1	-	-	5.9	-	-	-
CCC(CO)NCc1ccc(OCC(=O)NC(C)c2ccccc2)c(OC)c1 (stereo unspecified)	-	-	6.0	-	-	-
CCOC(=O)C1=CN(C)C=C(C(=O)OCC)C1c1ccc(OC)c(OCc2ccccc2)c1	-	-	7.2	-	-	-
Cc1nc2cc(-c3cccc(F)c3)nn2c(NCCN)c1C	-	-	5.2	-	-	-
COc1cc(OC)cc(C(=O)N2CCN(Cc3c[nH]c4ccccc34)CC2)c1	-	-	-	-	.	.
CC(C)c1ccc(N(CC(=O)N2CCN(c3ccc(F)cc3)CC2)S(C)(=O)=O)cc1	-	-	-	-	.	.
O=C(Nc1ccc(F)cc1)Nc1nnc(SCc2ccccc2)s1	-	-	5.0	-	-	-
CCNC(=O)NC(C)c1ccc(S(C)(=O)=O)cc1 (stereo unspecified)	-	-	-	-	.	.
CN1CCCc2cc(CN3CCC4(CC3)CC4C(=O)Nc3ccc4c(c3)OCO4)ccc21 (stereo unspecified)	-	-	4.9	-	-	-
CCCC1=NS(=O)(=O)c2ccccc2N1	-	-	-	-	.	.
O=C(CSc1nc(SCC(=O)N2CCOCC2)nc(SCC(=O)N2CCOCC2)n1)N1CCOCC1	-	-	-	-	.	.
CC(C)(C)C1CCC(OC(=O)Nc2ccccc2)CC1 (stereo unspecified)	-	-	-	-	.	.
CC(C)c1c(C(=O)Nc2ccccc2)c(-c2ccccc2)c(-c2ccc(F)cc2)n1CC[C@@H](O)C[C@@H](O)CC(=O)O	-	-	5.2	.	-	-
COc1cccc(NC(=O)Cn2cc(C(=O)c3ccccc3)c(=O)c3cc(Cl)ccc32)c1	-	-	-	-	.	.
CC(=O)Nc1cnn(-c2ccc(C(=O)NCCc3cccc(Cl)c3)cc2)c1	-	-	-	-	.	.
COc1ccc(C(=O)Nc2cccc(-c3nc4ncccc4o3)c2C)cc1[N+](=O)[O-]	-	-	-	-	.	.
O=C(Nc1ccccc1)c1ccc2nc(Nc3ccc(C(F)(F)F)cc3)sc2c1	-	-	-	-	.	.
C=CCn1c(SCc2ccc(OC)c([N+](=O)[O-])c2)nnc1-c1cccc(Br)c1	-	-	5.0	-	-	-
CC(C)Oc1ccc(CN2CCCC(CO)(Cc3ccccc3)C2)cc1CO (stereo unspecified)	-	-	5.0	-	-	-
O=C(Nc1ccccc1-c1nc2ccccc2[nH]1)C1COc2ccccc2O1 (stereo unspecified)	-	-	-	-	.	.
O=C(NC1(C(F)(F)F)Oc2ccccc2O1)C(F)(F)F	-	-	6.2	-	-	-
O=c1oc(C2CCCCC2)nc2ccc(-c3ccc4nc(C5CCCCC5)oc(=O)c4c3)cc12	-	-	-	-	.	.
CCC1CCC2(CC1)SCC(=O)N2c1ccc(F)cc1 (stereo unspecified)	-	-	6.4	-	-	-
Cn1cccc1/C=C1\SC(=S)NC1=O	-	-	5.1	-	-	-
SMILES	FBW7 activator	MITF inh	GPR151 activ	TEAD-YAP inh	GPR151 confirm	GPR119 counter
CCOc1cc(/C=C2/C(=O)NN(c3cccc(C)c3)C2=O)cc([N+](=O)[O-])c1O	-	-	6.0	-	-	-
Nc1ccc(NC(=S)NC2CCCCC2)cc1[N+](=O)[O-]	-	-	-	-	.	.
CCCCOc1ccc(OCCCC)c2c1NC1(N2)C(=O)Nc2ccc([N+](=O)[O-])cc21	-	-	5.1	-	-	-
Cc1ccc(N2C(c3ccc(N(C)C)cc3)C(=O)C2N2C(=O)c3ccccc3C2=O)cc1 (stereo unspecified)	-	-	8.4	-	-	-
CCCN(CCC)CCCn1cnc2c([nH]c3ccc(OC)cc32)c1=O	-	-	5.1	-	-	-
COc1ccc(C2C3=C(CCCC3=O)Nc3ccccc3N2C(C)=O)cc1 (stereo unspecified)	-	-	-	-	.	.
O=C(Nn1c(=S)[nH]c2ccsc2c1=O)c1ccccc1	-	-	5.0	-	-	-
O=C(NCc1cccnc1)c1ccc(N2CCC(NCc3ccco3)CC2)cc1	-	-	-	-	.	.
Brc1cc2c(cc1Br)OCCOCCOCCOCCO2	-	-	-	-	.	.
O=c1cc(-c2ccccc2)nc2nn[nH]n12	-	-	-	-	.	.
Cc1cccc(OCC(=O)N/N=C/c2cc(C)ccc2O)c1	-	-	-	-	.	.
C=CCNC(=O)C1CCN(C(=O)NCc2ccccc2)CC1	-	-	10.0	-	-	-
Cc1ccc(CNC(=O)CC(C)S(=O)(=O)c2cc3c(cc2C)NC(=O)CO3)cc1 (stereo unspecified)	-	-	5.3	-	-	-
COc1ccc(NC(=O)N(Cc2cc3cc(C)ccc3n3nnnc23)CC2CCCO2)cc1 (stereo unspecified)	-	-	-	-	.	.
O=C1NCCN(Cc2ccccc2C(F)(F)F)C1CC(=O)N1CCCCO1 (stereo unspecified)	-	-	-	-	.	.
COc1cccc(OC)c1OCC(O)CN1CCN(c2ccccc2)CC1 (stereo unspecified)	-	-	6.3	-	-	-
CCNc1nc(NCC)n2c(SCC(=O)Nc3ccc(C)cc3C)nnc2n1	-	-	-	-	.	.
O=C(CCC(=O)OCC(=O)c1ccc(Cl)c(Cl)c1)Nc1ccc(F)cc1	-	-	-	-	.	.
O=C(CCl)NC1(C(F)(F)F)Oc2ccccc2O1	-	-	-	-	.	.
COc1ccc(-c2cc(C(F)(F)F)n3nc(C(=O)Nc4ccccc4C(F)(F)F)c(Cl)c3n2)cc1OC	-	-	6.0	-	-	-
NC(=O)NC(c1ccccc1)c1cccc(Cl)c1 (stereo unspecified)	-	-	-	-	.	.
Nc1cccc(-c2cccc(C(=O)NC3CCN(Cc4ccccc4)CC3)n2)c1	-	-	5.3	-	-	-
COc1ccc(C(NC(C)=O)c2cc(Cl)c3cccnc3c2O)cc1 (stereo unspecified)	-	61.7	5.1	84.2	-	-
Cc1ccc(C2=NS(=O)(=O)N(C)C(C(=O)Nc3ccc(F)cc3F)=C2)cc1	-	-	11	-	-	-
Oc1ccc(Br)cc1CN1CCC(N2CCCCC2)CC1	-	-	-	-	.	.
COC(=O)c1ccc(OCc2cccc([N+](=O)[O-])c2)cc1	-	-	-	-	.	.
O=C(CCCn1cnc(-c2ccccc2)cc1=O)NCCc1csc(-c2ccccc2)n1	-	-	9.2	-	-	-
Nc1nc2ccc(Oc3ccccc3)cc2s1	-	-	8.9	-	-	-
